Records with an inconclusive call do not appear. Where a call stands in place of a potency, no number is given. Active and inactive are the calls of the source. Calls follow the shape of the dose curve; as a rule, active = well fitted inhibition curve with a large enough effect; inconclusive = small, poorly fitted or top-dose-only effect; inactive = flat fitted curve, though single readings scatter.
target: Calcium and integrin-binding protein 1 (Homo sapiens) (UniProt Q99828); experiment: Primary qHTS for Identification of Calcium Integrin Binding Protein 1 (CIB1) Competitor (AID 1508620); details: CIB1-GST / FITC-alphaIIb peptide fluorescence polarization; series mostly up to 114 µM;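 also: GST tagged CIB1 binding a fluorescein labelled alphaIIb integrin peptide tracer; top concentration of the series differs between compounds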
Method in brief: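 Fluorescence polarization competition: CIB1-GST (1 uM final) preincubated with compound 15 min at room temperature, then FITC-labeled alphaIIb peptide (100 nM final) added for another 15 min. Polarization read at Ex 480/Em 540.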

Chain of Calcium and integrin-binding protein 1 (Homo sapiens) (Q99828 whole entry, looked up): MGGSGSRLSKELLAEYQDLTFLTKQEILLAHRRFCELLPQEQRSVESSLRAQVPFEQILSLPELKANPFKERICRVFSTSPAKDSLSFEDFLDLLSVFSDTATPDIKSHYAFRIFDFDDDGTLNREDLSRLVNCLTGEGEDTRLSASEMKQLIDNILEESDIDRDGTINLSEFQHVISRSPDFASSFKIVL

Row | SMILES | Potency
1 | Cc1ccccc1-c1csc2ncnc(Sc3nnnn3C)c12 | inactive
2 | Brc1cnc2nc(SCc3ccncc3)[nH]c2c1 | inactive
3 | Fc1cc(-c2nc(Nc3ccc(F)c(F)c3)c3ccccc3n2)ccn1 | inactive
4 | Cc1cc(C)nc(NC(=S)N2CCN(c3cccc4[nH]ccc34)CC2)c1 | inactive
5 | Cn1ncc2ccc(-c3ccc4ncnc(NCc5cccs5)c4c3)cc21 | inactive
6 | c1nc(NCCCN2CCCCC2)c2cc(-c3ccc4c(c3)OCO4)ccc2n1 | inactive
7 | COCCCc1cc(F)c(S(=O)(=O)N2CCN(S(=O)(=O)c3ccc4c(c3)OCCO4)CC2)cc1F | inactive
8 | N#Cc1cccc(-c2ccc(CNc3nc(-c4ccccc4C(F)(F)F)nc4ccccc34)cc2)c1 | inactive
9 | Cc1cc2c(s1)c1cnn(Cc3ccc(Cl)c(F)c3)c(=O)c1n2C | inactive
10 | COc1ccc(C2Nc3ccccc3C(=O)N2Cc2ccc(C(C)(C)C)cc2)cc1COc1ccc(NC(C)=O)cc1 (stereo not given) | inactive
11 | O=C(Nc1ccc(F)c(F)c1)Nc1nnc(-c2ccncc2)s1 | inactive
12 | COc1cccc(-c2nc3cc(NC(=O)c4ccc(C)c([N+](=O)[O-])c4)ccc3o2)c1 | inactive
13 | CCOC(=O)/C=C/c1cc(F)c(S(=O)(=O)N2CCN(S(=O)(=O)c3ccc4c(c3)OCCO4)CC2)cc1F | inactive
14 | O=C1CCCC2=C1C(c1[nH]ncc1Cl)N=C(c1nc3ccccc3o1)N2 (stereo not given) | inactive
15 | O=C1Cc2cc(S(=O)(=O)N3CCN(c4ccc(F)cc4)CC3)ccc2N1 | inactive
16 | COc1cccc(NC(=S)N2CCN(c3cccc(Cl)c3Cl)CC2)n1 | inactive
17 | NC(=O)C1CCN(c2nccc(-c3ccc4c(c3)OCCO4)n2)CC1 | inactive
18 | O=S(=O)(c1ccc2c(c1)OCCO2)N1CCN(S(=O)(=O)c2ccccn2)CC1 | inactive
19 | COc1cccc(C2c3c(ncn(-c4ccc(F)cc4)c3=N)Oc3ccc4ccccc4c32)c1 (stereo not given) | inactive
20 | O=C1Cc2cc(S(=O)(=O)N3CCN(c4ccc(C(F)(F)F)cc4)CC3)ccc2N1 | inactive

Row | SMILES | Potency
21 | COc1ccc(C2=Nn3c(nnc3-c3cc(OC)ccc3OC)SC2)c(OC)c1 | inactive
22 | N#Cc1ccccc1CNc1nc2ncc(Br)cc2[nH]1 | inactive
23 | O=C1COc2cc([S+](=O)([O-])Nc3ccc(Cl)c(Cl)c3)c(Cl)cc2N1 | inactive
24 | COc1ccc(S(=O)(=O)NC2CCN(C#N)CC2)cc1 | inactive
25 | Cc1ccc(OCCn2c(CCNC(=O)Cc3cc(F)ccc3F)nc3ccccc32)cc1 | inactive
26 | Oc1c(C(Nc2ccccn2)c2ccccc2)cc(Cl)c2cccnc12 (stereo not given) | inactive
27 | c1cncc(-c2ccc(CNc3nc(N4CCCC4)nc4ccccc34)cc2)c1 | inactive
28 | O=c1c2ccc([N+](=O)[O-])cc2nc2sc(Nc3ccc4c(c3)CCC4)nn12 | inactive
29 | O=C(Nc1ccc2ccccc2c1)Nc1nnc(-c2ccccc2)s1 | inactive
30 | COCC(=O)NCCc1nc2ccccc2n1CCOc1ccc(C)cc1 | inactive
31 | COc1ccc(C2=Nn3c(nnc3-c3cccc(OC)c3OC)SC2)c(OC)c1 | inactive
32 | O=S(=O)(NC1CCC(NS(=O)(=O)c2c(F)cccc2F)CC1)c1ccc2c(c1)OCCO2 (stereo not given) | inactive
33 | NC(=O)C1CCN(c2nc(-c3ccc4occc(=O)c4c3)cs2)CC1 | inactive
34 | Cc1cc(C)nc(/N=C(\NC#N)N2CCN(c3cccc(C(F)(F)F)c3)CC2)c1 | inactive
35 | O=C(Nc1ccc(Cl)c(S(=O)(=O)N2CCOCC2)c1)c1ccc(S(=O)(=O)N2CCOCC2)cc1 | inactive
36 | CCOc1ccc(NC(=O)Nc2ccc(-c3nc4ccccc4[nH]3)cc2)cc1 | inactive
37 | Cc1ccc(-c2csc3ncnc(Sc4nnnn4C)c23)cc1 | inactive
38 | COc1ccc(OC)c(C2=Nn3c(nnc3-c3ccc(OC)c(OC)c3)SC2)c1 | inactive
39 | Cc1cc2c(s1)c1cnn(Cc3ccc(C(C)(C)C)cc3)c(=O)c1n2C | inactive
40 | Nc1cccc(OCCn2c(CCNC(=O)C3CCCCC3)nc3ccccc32)c1 | inactive
